Assay [1] in a line: inhibitors of TNFa-induced NFkB p65 translocation, primary screen, imaging, HUVEC, MLSMR starter and 10KST1 sets (AID 438;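 active = inhibition above 20% together with a positive visual image hit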;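 also: compound added about 3h40 before a 20 min TNFalpha stimulation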;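 as to inhibition: signal is the nuclear over cytoplasmic p65 intensity ratio per well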). The conditions noted are these: HUVEC TNFa-induced p65 nuclear translocation; cell count: measured here: nuclei count (cytotoxicity indicator), at 2.08 µM; inhibition: at 2 µM, stronger effect = higher value, 0% TNFa-plus-vehicle, 100% no-TNFa wells.
Assay [2] is described as follows: inhibitors of mutant huntingtin aggregation, primary screen, imaging, exon1htt(103Q)mCFP cells, high-content imaging (AID 483;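 active = visual image review flags a hit and inhibition of aggregation exceeds 20%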;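 also: compound exposure lasted 3 days before fixation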;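 as to nuclei count: percent of the per-plate median nuclei count of sample wells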). The following applies: exon1htt(103Q)mCFP cell line, aggregate imaging, at 2 µM; inhibition of aggregation: stronger effect = higher value; nuclei count: measured here: cell count, toxicity.
Assay [3] can be described thus: inhibitors of E-selectin induction by TNFa, primary screen, imaging, HUVEC, immunofluorescence, MLSMR starter and 10KST1 sets (AID 487;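 active = visually confirmed hit in the image check and inhibition above 20%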;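 as to inhibition: signal is fraction of cell area covered by stained E-selectin grains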;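 as to nuclei count: 100% = median nuclei count of all wells on the same plate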). The following applies: HUVEC TNFalpha-induced E-selectin immunofluorescence imaging, at 2 µM; inhibition: stronger effect = higher value; nuclei count: measured here: cell number, toxicity.
The target of assay [4] is Voltage-gated potassium channel subunit beta-2 (Rattus norvegicus) (UniProt P62483). The assay is described as follows: KvBeta enzyme negative modulators, primary screen, biochemical, NADPH fluorescence (AID 622;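 active = fluorescence slope higher than the sample average by over 3 SD, cut at about -0.22 in these data, passing the limit was not always enough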;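 also: slope of raw intensity against log time taken from 70 to 1610 s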). The following applies: recombinant KvBeta, 4-cyanobenzaldehyde reduction, at 10 µM, stronger effect = higher value.
For assay [5] the target is unchanged. The assay is described as follows: KvBeta positive modulators, primary screen, biochemical, NADPH fluorescence (AID 623;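 active = NADPH fluorescence slope more negative than the mean of all samples by about 3 SD, 99.7% confidence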;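 also: fluorescence intensity change per second fitted from 20 to 320 s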). The following applies: Recombinant KvBeta, NADPH fluorescence decrease slope, 10 min; at 10 µM; stronger effect = lower value.
Assay [6] has as its target Alpha-2C adrenergic receptor (Homo sapiens) (UniProt P18825). The assay is described as follows: modulators of alpha2C/GIRK thallium flux, primary screen, cell-based, HEK293 alpha2C/GIRK1/2 (AID 624;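 active = fluorescence slope after compound addition differing from the mean of all screened samples at 99.7% confidence, in either direction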;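 also: slope of fluorescence ratio to pre-addition baseline per second over 15 to 24 s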). The conditions noted are these: thallium flux BTC fluorescence, at 10 µM, actives lie on both sides.
Assay [7] is described as follows: inhibitors of Sendai virus-induced IRF3 signaling, primary screen, TLR/RLR signaling modifier project, cell-based, Sendai virus stimulus, luciferase, 10K MLSCN set (AID 602276;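 active = inhibition at or above 50% at 10 µM; inactive = inhibition below 50%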;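 also: firefly luciferase from ISG56 promoter only with Renilla not read in this screen; 0% = Sendai virus plus DMSO and 100% = medium plus DMSO without virus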). The conditions noted are these: HEK293 RL24 IRF3 luciferase reporter, at 10 µM, stronger effect = higher value. A general note: Reporter assays use an easily measured gene product as a stand-in for the process of interest.

Assay [8] in a line: inhibitors of poly I:C-induced TLR3 signaling, primary screen, cell-based, poly I:C stimulus, luciferase, 10K MLSCN set (AID 602277). The conditions noted are these: HEK293-TLR3 RL24 IRF3 luciferase reporter, at 10 µM, stronger effect = higher value.

From PubChem BioAssay come the findings set out here.

Activity calls are given as the source filed them.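 The calls were made as follows, unless noted: active = inhibition of the reporter signal at or above 50%; inactive = inhibition below 50%.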

What is called inhibition is the change of the read-out against control, counted positive when it falls.

Sequence of Alpha-2C adrenergic receptor (Homo sapiens) (P18825 whole entry, looked up): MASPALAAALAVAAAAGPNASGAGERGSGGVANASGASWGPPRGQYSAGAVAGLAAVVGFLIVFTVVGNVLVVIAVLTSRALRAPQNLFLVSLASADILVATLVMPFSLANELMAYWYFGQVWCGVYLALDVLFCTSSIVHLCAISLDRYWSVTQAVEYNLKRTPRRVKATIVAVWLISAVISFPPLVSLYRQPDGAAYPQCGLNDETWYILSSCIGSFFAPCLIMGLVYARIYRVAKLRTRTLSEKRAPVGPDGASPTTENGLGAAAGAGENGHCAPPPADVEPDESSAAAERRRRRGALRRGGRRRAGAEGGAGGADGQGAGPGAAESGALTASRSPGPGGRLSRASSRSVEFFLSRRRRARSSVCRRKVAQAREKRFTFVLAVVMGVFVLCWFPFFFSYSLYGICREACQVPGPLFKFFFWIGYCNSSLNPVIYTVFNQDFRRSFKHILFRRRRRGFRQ
Sequence of Voltage-gated potassium channel subunit beta-2 (Rattus norvegicus) (P62483 whole entry, looked up): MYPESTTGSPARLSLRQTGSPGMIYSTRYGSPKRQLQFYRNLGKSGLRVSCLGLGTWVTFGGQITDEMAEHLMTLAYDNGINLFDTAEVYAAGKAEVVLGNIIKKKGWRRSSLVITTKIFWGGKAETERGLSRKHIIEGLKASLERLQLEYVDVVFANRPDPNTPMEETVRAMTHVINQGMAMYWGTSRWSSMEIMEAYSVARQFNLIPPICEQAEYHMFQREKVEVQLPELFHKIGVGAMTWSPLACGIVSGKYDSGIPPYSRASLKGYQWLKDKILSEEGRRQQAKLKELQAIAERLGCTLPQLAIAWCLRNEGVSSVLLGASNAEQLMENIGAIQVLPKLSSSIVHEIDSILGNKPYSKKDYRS

For the compound `Cc1ccc(-n2nc(C)c3cc(C(=O)O)sc32)cc1`, the cell count in assay [1] was 369. Moreover, the inhibition was 6.3% (inactive) in assay [1], -140% (inactive) in assay [3], 12.6% (inactive) in assay [7] and 33.9% (inactive) in assay [8]. The inhibition of aggregation in assay [2] is 11.1% (inactive). Moreover, the nuclei count in assay [2] stood at 90.3%; in assay [3] it was 97.4%. Moreover, the fluorescence slope in assay [4] is -0.191 (inactive). In assay [5], the NADPH fluorescence slope is -5e-05 (inactive). Also, in assay [6], the slope is 0.00582 (inactive).

Regarding `COc1ccc(S(=O)(=O)n2nc(OC(=O)c3ccc(C)cc3)cc2N)cc1`, the cell count in assay [1] worked out at 566. Moreover, the inhibition in assay [1] is -19.6% (inactive); in assay [3], -31% (inactive); in assay [7] it was 14% (inactive); in assay [8], 19.2% (inactive). For the same compound, the inhibition of aggregation in assay [2] was -9.1% (inactive). The nuclei count in assay [2] is 106%; in assay [3], 144%. Also, the fluorescence slope in assay [4] was -0.337 (inactive). Further, the NADPH fluorescence slope in assay [5] was -1.2e-06 (inactive). Also, the slope in assay [6] was 0.00323 (inactive).

Take `COc1cc(C2c3c(n[nH]c3C)C(=O)N2c2ccc(Br)cc2)ccc1O` (centres undefined): the cell count in assay [1] is 677. The inhibition in assay [1] was -3.9% (inactive); in assay [3], 3.2% (inactive); in assay [7] it was 8.55% (inactive); in assay [8], 24.2% (inactive). Also, in assay [2], the inhibition of aggregation was 1.5% (inactive). Besides, the nuclei count in assay [2] was found to be 100%; in assay [3], 106%. Also, in assay [4], the fluorescence slope is -0.408 (inactive). The NADPH fluorescence slope in assay [5] was -1.5e-06 (inactive). In assay [6], the slope is 0.00373 (inactive).

Regarding `C=CCN1C(=O)CS/C1=C(\C#N)S(=O)(=O)c1ccc(C)cc1`, the cell count in assay [1] was determined as 585. The inhibition was 13.3% (inactive) in assay [1], -75.5% (inactive) in assay [3], 20% (inactive) in assay [7] and 28.5% (inactive) in assay [8]. In assay [2], the inhibition of aggregation is -5.1% (inactive). In addition, the nuclei count in assay [2] worked out at 108%; in assay [3], 104%. The fluorescence slope in assay [4] was -0.481 (inactive). Moreover, the NADPH fluorescence slope in assay [5] is -4.8e-05 (inactive). Further, in assay [6], the slope was 0.00449 (inactive).

Take `Cc1ccccc1NC(=O)C1CC(=O)N(c2ccccc2F)C1` (centres undefined): the cell count in assay [1] was 238. Besides, the inhibition is -0.6% (inactive) in assay [1], -56.9% (inactive) in assay [3], 0.893% (inactive) in assay [7] and 28.8% (inactive) in assay [8]. In assay [2], the inhibition of aggregation is 30.3% (inactive). Besides, the nuclei count in assay [2] was found to be 77%; in assay [3], 97.7%. The fluorescence slope in assay [4] was -0.462 (inactive). For the same compound, the NADPH fluorescence slope in assay [5] is -3.8e-05 (inactive). The slope in assay [6] is 0.00686 (inactive).

As to `CN(C)/C=N/c1ncnc2c1cnn2-c1ccc(C(F)(F)F)cn1`, in assay [1], the cell count was 565. The inhibition in assay [1] is -0.9% (inactive); in assay [3] it was 21% (inactive); in assay [7], -45.2% (inactive); in assay [8], -118% (inactive). Further, in assay [2], the inhibition of aggregation is -3.8% (inactive). In addition, the nuclei count in assay [2] was 110%; in assay [3], 114%. Also, the fluorescence slope in assay [4] is -0.583 (inactive). Further, the NADPH fluorescence slope in assay [5] is -4.6e-05 (inactive). Besides, the slope in assay [6] is 0.0102 (inactive).

For the compound `CCn1c(SCC(=O)Nc2ccc(Cl)cc2)nnc1C1CC1`, in assay [1], the cell count stood at 811. Further, the inhibition in assay [1] is 1.7% (inactive); in assay [3], -54.5% (inactive); in assay [7] it was 4.41% (inactive); in assay [8] it was 17.1% (inactive). Further, the inhibition of aggregation in assay [2] was 12.1% (inactive). Also, the nuclei count in assay [2] was found to be 127%; in assay [3], 97.1%. Besides, the fluorescence slope in assay [4] is -0.608 (inactive). The NADPH fluorescence slope in assay [5] was -1.6e-05 (inactive). In assay [6], the slope was 0.00675 (inactive).

Consider `COc1ccc(N(C)C(=O)CCS(=O)(=O)c2cccc3nonc23)c(OC)c1`, for which the cell count in assay [1] stood at 557. In addition, the inhibition is -1.4% (inactive) in assay [1], -18.3% (inactive) in assay [3], 4.07% (inactive) in assay [7] and 16.9% (inactive) in assay [8]. In addition, the inhibition of aggregation in assay [2] was -17.3% (inactive). The nuclei count was determined as 121% in assay [2] and 125% in assay [3]. For the same compound, the fluorescence slope in assay [4] was -0.488 (inactive). In addition, in assay [5], the NADPH fluorescence slope was -0.000205 (inactive). In addition, the slope in assay [6] is 0.00467 (inactive).

On to `CCc1ccc(Nc2cc(=O)n(C3CCCCC3)c(=O)[nH]2)cc1`, for which, in assay [1], the cell count came out at 385. The inhibition was 3.9% (inactive) in assay [1], -1.5% (inactive) in assay [3], -13.5% (inactive) in assay [7] and -97.2% (inactive) in assay [8]. In addition, the inhibition of aggregation in assay [2] is -8.7% (inactive). In addition, the nuclei count in assay [2] was 104%; in assay [3], 121%. In assay [4], the fluorescence slope is -0.579 (inactive). Moreover, in assay [5], the NADPH fluorescence slope is -2.4e-05 (inactive). In addition, the slope in assay [6] is 0.00696 (inactive).

As for `Cc1noc(C)c1CSc1nc2cc(S(=O)(=O)N3CCOCC3)ccc2o1`, in assay [1], the cell count was found to be 515. Besides, the inhibition is -12.1% (inactive) in assay [1], -52% (inactive) in assay [3], 16.1% (inactive) in assay [7] and 19.5% (inactive) in assay [8]. Further, the inhibition of aggregation in assay [2] was -33.5% (inactive). Also, the nuclei count in assay [2] is 135%; in assay [3], 118%. In addition, the fluorescence slope in assay [4] was -0.478 (inactive). Moreover, the NADPH fluorescence slope in assay [5] is -0.000262 (inactive). For the same compound, in assay [6], the slope was 0.00432 (inactive).

In the case of `CCOC(=O)c1cc2c(=O)n3cccc(C)c3nc2n(CCOC)c1=NC(=O)c1ccncc1`, in assay [1], the cell count came to 397. The inhibition in assay [1] was -0.2% (inactive); in assay [3], -4.6% (inactive); in assay [7] it was 16.8% (inactive); in assay [8], 12.5% (inactive). In addition, the inhibition of aggregation in assay [2] is -15.8% (inactive). Besides, the nuclei count was 100% in assay [2] and 96.5% in assay [3]. Besides, in assay [4], the fluorescence slope was -0.346 (inactive). In assay [5], the NADPH fluorescence slope was -4.3e-05 (inactive). Further, in assay [6], the slope was 0.00713 (inactive).

With `CC1(C)CC(=O)c2sc(NS(C)(=O)=O)nc2C1`, the cell count in assay [1] amounted to 638. For the same compound, the inhibition was -10.5% (inactive) in assay [1], -56.1% (inactive) in assay [3], 18.2% (inactive) in assay [7] and 27.8% (inactive) in assay [8]. Besides, the inhibition of aggregation in assay [2] was -16.8% (inactive). Further, the figures for the nuclei count in assay [2] and in assay [3] were 104% and 106%, respectively. In addition, in assay [4], the fluorescence slope was -0.533 (inactive). Besides, the NADPH fluorescence slope in assay [5] is -4.4e-05 (inactive). In assay [6], the slope is 0.00519 (inactive).

For the compound `O=C(NCc1cccs1)C1CCCN(c2ncccn2)C1` (centres undefined), in assay [1], the cell count amounted to 404. For the same compound, the inhibition in assay [1] was -3% (inactive); in assay [3], -10.2% (inactive); in assay [7], 12.7% (inactive); in assay [8] it was 9.11% (inactive). Moreover, the inhibition of aggregation in assay [2] is 13.4% (inactive). For the same compound, the nuclei count was 96.8% in assay [2] and 123% in assay [3]. Besides, the fluorescence slope in assay [4] was -0.5 (inactive). In addition, in assay [5], the NADPH fluorescence slope is -1.3e-05 (inactive). Also, the slope in assay [6] is 0.00547 (inactive).

For `COC(=O)C1=C(C)NC(C)=C(C(=O)OC)C1C1CC=CCC1` (centres undefined), in assay [1], the cell count was 377. For the same compound, the inhibition in assay [1] is 1.7% (inactive); in assay [3], 32.4% (inactive); in assay [7], 8.91% (inactive); in assay [8] it was 22.8% (inactive). For the same compound, the inhibition of aggregation in assay [2] is 24.3% (inactive). Besides, the nuclei count in assay [2] turned out to be 91.2%; in assay [3], 93.7%. For the same compound, in assay [4], the fluorescence slope is -0.456 (inactive). Further, the NADPH fluorescence slope in assay [5] was 8.7e-05 (inactive). Moreover, in assay [6], the slope is 0.00547 (inactive).
